Laboratory results published in PubChem BioAssay (NCATS).
Records with an inconclusive call do not appear. Calls of active or inactive are those of the source. Unless noted, calls follow the shape of the dose curve; as a rule, active = well fitted curve in the direction sought with a large enough effect; inconclusive = small, poorly fitted or top-dose-only effect, or another doubt; inactive = no such curve, though single readings can be large; an effect the other way counts as inactive or inconclusive.

Legend:
[1] = qHTS for compounds that reverse cellular toxicity of Amyloid beta (A-beta) peptide in yeast: LOPAC Validation Assay (AID 720559);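 also: plate controls were DMSO for no effect and equimolar ferric chloride plus clioquinol rescue for full effect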
Procedure, shortened: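 Yeast cells expressing toxic A-beta were combined with pinned compounds in growth medium and incubated 48 hr at 30 C. Growth was read as absorbance at 600 nm and normalized to DMSO and to an equimolar FeCl3/clioquinol positive control.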

[2] = qHTS for Activators of Parkin Expression: LOPAC Validation Assay (NLuc Reporter) (AID 720572;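 also: 0% = DMSO and 100% = positive control compound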)
Procedure, shortened: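 Neuronal cells with a Parkin promoter-driven FLuc/NLuc coincidence reporter were treated 24 h at 37 C in 7-point dose response (LOPAC). NLuc luminescence read after FLuc; signals normalized to DMSO and positive control (100%).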

[3] = qHTS for Activators of Parkin Expression: LOPAC Validation Assay (FLuc Reporter) (AID 720573;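 also: 0% = DMSO and 100% = positive control compounds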)
Procedure, shortened: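 Neuronal cell line stably carrying FLuc/NLuc coincidence reporter under Parkin promoter; cells plated 24 h, then compounds added in 7-point dose response for 24 h at 37 C. FLuc luminescence read; normalized to DMSO and positive control (100%).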

[4] = qHTS assay for small molecule agonists of the antioxidant response element (ARE) signaling pathway measured by Nrf2-dependant transcriptional activity (AID 720636; active = well fitted curve in the direction sought with a large enough effect in the repeat runs; an effect the other way counts as inactive or inconclusive; also: % of control where 0% means no effect)
Procedure, shortened: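 ARE-luc HepG2 cells carrying an Nrf2-responsive luciferase reporter, in medium with 1% dialyzed FBS, exposed to compound for 16 hr at 37 C, 5% CO2. Luminescence read 30 min after ONE-Glo addition.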

[5] = qHTS assay for small molecule agonists of the antioxidant response element (ARE) signaling pathway measured by Nrf2-dependant transcriptional activity - cell viability counter screen (AID 720653; active = well fitted curve in the direction sought with a large enough effect in the repeat runs; an effect the other way counts as inactive or inconclusive; also: % is scaled to controls: 0 for no effect and ±100 for the full control effect); conditions: ARE-bla HepG2 viability, CellTiter-Glo ATP luminescence, 16 h; max response: stronger effect = lower value
Procedure, shortened: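 ARE-bla HepG2 cells treated with compounds for 16 h at 37C; this counter screen measures viability as intracellular ATP by CellTiter-Glo luminescence after 30 min at room temperature.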

[6] = target: T1, Hexokinase-4 (Homo sapiens) + Glucokinase regulatory protein (Homo sapiens) (UniProt P35557+Q14397); test: qHTS assay for inhibitors of recombinant human GCK-GKRP interaction: Diaphorase-coupled assay (AID 743205)
Procedure, shortened: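 GST-GCK (10 nM) with FLAG-GKRP (10 nM), 5 mM glucose and 0.4 mM ATP in pH 7.6 Hepes; compounds preincubated 20 min with substrate. G6PDH/diaphorase coupling converts resazurin to resorufin, read kinetically (ex 525/em 590 nm) for 30 min.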

[7] = target: T1, Hexokinase-4 (Homo sapiens) + Glucokinase regulatory protein (Homo sapiens); test: qHTS assay for inhibitors of recombinant human GCK-GKRP interaction: ADP-Glo assay (AID 743206);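 also: plate controls were DMSO plus enzyme for no effect and no enzyme for full effect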
Procedure, shortened: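 GST-GCK and FLAG-GKRP (15 nM each in the dispensed mix, with 2 uM S6P) react with 0.4 mM ATP and 5 mM glucose (final) in Hepes pH 7.6 for 60 min at room temperature. ADP is measured by ADP-Glo luminescence.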

[8] = qHTS for small molecule inhibitors of Yes1 kinase: Counter Assay (AID 686950);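 also: no kinase present so only ADP-Glo detection of a fixed ADP amount is tested; luminescence from ADP-Glo reporting ADP in a fixed ATP and ADP mixture; series mostly up to about 77 µM; 0% = DMSO wells with ATP plus ADP and -100% = ATP-only wells without ADP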
Procedure, shortened: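 Enzyme-free detection counter-screen: compounds preincubated 20 min in buffer, then 0.08 mM ATP plus 0.02 mM ADP added for 60 min at room temperature; ADP-Glo luminescence. Buffer 50 mM Tris pH 7.5, 10 mM MgCl2, 150 mM NaCl; normalized to ATP+ADP and ATP-only controls.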

[9] = target: Arylsulfatase A (Homo sapiens) (UniProt P15289); test: qHTS screen for enhancers of Arylsulfatase A (ASA1): LOPAC Validation Assay (AID 720538); conditions: outcome: dose series up to 57.5 µM
Procedure, shortened: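 SV40-transformed skin fibroblasts from an MLD patient (ASA-I179S) were treated with compounds for 48h at 37 degree C, then lysed with 0.5mM pNCS final substrate for 14h at room temperature; NaOH stop, fluorescence read (Ex=525 nm; Em=598 nm).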

T1 sequence (P35557 whole entry, looked up): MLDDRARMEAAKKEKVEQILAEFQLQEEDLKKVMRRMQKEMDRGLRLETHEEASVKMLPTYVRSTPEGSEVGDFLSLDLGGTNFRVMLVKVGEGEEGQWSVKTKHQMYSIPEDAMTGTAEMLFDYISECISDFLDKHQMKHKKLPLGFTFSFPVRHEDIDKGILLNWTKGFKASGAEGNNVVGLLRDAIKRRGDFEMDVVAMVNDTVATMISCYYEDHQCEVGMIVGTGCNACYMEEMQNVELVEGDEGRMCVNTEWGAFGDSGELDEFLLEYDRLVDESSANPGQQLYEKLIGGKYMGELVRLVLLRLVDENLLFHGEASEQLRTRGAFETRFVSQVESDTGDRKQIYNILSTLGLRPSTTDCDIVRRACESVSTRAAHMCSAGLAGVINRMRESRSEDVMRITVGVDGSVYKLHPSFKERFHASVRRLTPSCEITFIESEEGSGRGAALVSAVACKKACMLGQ
T1 sequence (Q14397 whole entry, looked up): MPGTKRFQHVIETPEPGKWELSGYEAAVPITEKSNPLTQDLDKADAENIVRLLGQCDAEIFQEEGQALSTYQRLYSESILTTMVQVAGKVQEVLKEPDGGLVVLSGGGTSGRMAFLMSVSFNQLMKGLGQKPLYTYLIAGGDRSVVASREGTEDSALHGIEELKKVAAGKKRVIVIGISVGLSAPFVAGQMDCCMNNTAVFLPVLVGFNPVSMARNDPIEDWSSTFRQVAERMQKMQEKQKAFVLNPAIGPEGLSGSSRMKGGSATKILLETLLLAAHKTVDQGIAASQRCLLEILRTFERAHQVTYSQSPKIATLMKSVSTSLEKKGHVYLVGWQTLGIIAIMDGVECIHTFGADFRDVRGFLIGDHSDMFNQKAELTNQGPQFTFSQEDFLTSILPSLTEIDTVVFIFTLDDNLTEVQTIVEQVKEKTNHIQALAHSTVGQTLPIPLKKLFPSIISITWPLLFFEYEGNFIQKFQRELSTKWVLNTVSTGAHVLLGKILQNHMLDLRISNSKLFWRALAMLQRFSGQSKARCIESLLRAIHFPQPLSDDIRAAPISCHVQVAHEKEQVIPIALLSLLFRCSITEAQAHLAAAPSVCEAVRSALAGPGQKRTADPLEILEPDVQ
Chain of Arylsulfatase A (Homo sapiens) (P15289 whole entry, looked up): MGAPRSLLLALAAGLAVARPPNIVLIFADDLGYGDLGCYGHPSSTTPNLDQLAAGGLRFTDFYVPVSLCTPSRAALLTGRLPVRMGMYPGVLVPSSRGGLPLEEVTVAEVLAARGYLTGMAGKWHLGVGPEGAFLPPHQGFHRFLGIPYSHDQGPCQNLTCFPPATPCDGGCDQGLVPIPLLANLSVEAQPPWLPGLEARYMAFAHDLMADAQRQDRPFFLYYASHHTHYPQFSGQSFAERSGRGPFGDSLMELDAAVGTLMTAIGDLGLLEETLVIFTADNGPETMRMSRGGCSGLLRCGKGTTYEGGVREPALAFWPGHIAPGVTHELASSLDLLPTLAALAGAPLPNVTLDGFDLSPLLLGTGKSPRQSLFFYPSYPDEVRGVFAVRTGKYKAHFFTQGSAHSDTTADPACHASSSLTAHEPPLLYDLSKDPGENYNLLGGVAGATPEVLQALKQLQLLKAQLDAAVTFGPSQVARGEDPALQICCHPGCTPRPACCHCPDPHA

Clc1cnc(Oc2ccc(Oc3ncc(Cl)cc3Cl)cc2)c(Cl)c1
inactive: outcome [1] | outcome [2] | outcome [3] | Potency [4] | max response [5] -6.15% | outcome [6] | outcome [7]

Cn1cnc(CCN)c1
inactive: outcome [1] | outcome [2] | outcome [3] | outcome [6] | outcome [7]

O=C(Cc1ccc(Cl)c(Cl)c1)N1CCCCC1CN1CCCC1 (centres undefined)
inactive: outcome [1] | outcome [2] | outcome [3] | outcome [6] | outcome [7]

C[N+]1(C)C2CCC1CC(OC(=O)C(CO)c1ccccc1)C2 (centres undefined)
inactive: outcome [1] | outcome [2] | outcome [3] | outcome [6] | outcome [7]

COc1ccc2c(c[n+](C)c3c4cc5c(cc4ccc23)OCO5)c1OC
inactive: outcome [8] | outcome [1] | outcome [2] | outcome [3] | outcome [6] | outcome [7]

CC1CC(C)C(=O)C(C(O)CC2CC(=O)NC(=O)C2)C1 (centres undefined)
inactive: outcome [8]

C[C@@H](N)Cc1cnc[nH]1
inactive: outcome [9] | outcome [1] | outcome [2] | outcome [3] | outcome [6] | outcome [7]

NC1CC1c1ccccc1 (centres undefined)
inactive: outcome [1] | outcome [2] | outcome [3] | outcome [6] | outcome [7]

CC[C@@]1(O)C(=O)OCc2c1cc1n(c2=O)Cc2cc3ccccc3nc2-1
inactive: outcome [1] | outcome [2] | outcome [3] | outcome [6] | outcome [7]

Cc1ccccc1-n1c(Cn2cnc3c(N)ncnc32)nc2cccc(C)c2c1=O
inactive: outcome [8]

Oc1ccc2c3c1O[C@H]1c4[nH]c5c(c4C[C@@]4(O)[C@@H](C2)N(CC2CC2)CC[C@]314)C[C@@]1(O)[C@H]2Cc3ccc(O)c4c3[C@@]1(CCN2CC1CC1)[C@H]5O4
inactive: outcome [1] | outcome [2] | outcome [3] | outcome [6] | outcome [7]

C=CCON=C(C[C@H]1O[C@@H]2O[C@]3(C)CC[C@@H]4[C@H](C)CC[C@@H]([C@H]1C)[C@@]24OO3)[C@H]1O[C@@H]2O[C@]3(C)CC[C@H]4[C@H](C)CC[C@@H]([C@@H]1C)[C@@]24OO3
inactive: outcome [8]

NCCc1c[nH]c2ccc(O)cc12
inactive: outcome [1] | outcome [2] | outcome [3] | outcome [6] | outcome [7]

C/C=C(/C)C(=O)O[C@H]1C(C)=C2[C@H]([C@@H]1OC(=O)CCCCCCC)[C@@](C)(OC(C)=O)C[C@H](OC(=O)CCC)[C@@]1(O)[C@H]2OC(=O)[C@@]1(C)O
inactive: outcome [1] | outcome [2] | outcome [3] | outcome [6] | outcome [7]

O=C1CCCN1CC#CCN1CCCC1
inactive: outcome [1] | outcome [2] | outcome [3] | outcome [6] | outcome [7]

CC(Cc1ccc(O)cc1)NCC(O)c1cc(O)cc(O)c1 (centres undefined)
inactive: outcome [9] | outcome [1] | outcome [2] | outcome [3] | outcome [6] | outcome [7]

NC(=O)CN1CC(O)CC1=O (centres undefined)
inactive: outcome [9] | outcome [1] | outcome [2] | outcome [3] | outcome [6] | outcome [7]

CC(C)[C@]12O[C@H]1[C@@H]1O[C@]13[C@]1(O[C@H]1C[C@H]1C4=C(CC[C@@]13C)C(=O)OC4)[C@@H]2O
inactive: outcome [8]

NC(CCP(=O)(O)O)C(=O)O (centres undefined)
inactive: outcome [1] | outcome [2] | outcome [3] | outcome [6] | outcome [7]

C[C@@H]1O[C@H](C[N+](C)(C)C)C[C@H]1O
inactive: outcome [1] | outcome [2] | outcome [3] | outcome [6] | outcome [7]

CC(=O)[C@H]1CCC2C3CC[C@H]4C[C@H](O)CC[C@]4(C)C3CC[C@@]21C (some centres undefined)
inactive: outcome [1] | outcome [2] | outcome [3] | outcome [6] | outcome [7]

O=C(Oc1ccc([N+](=O)[O-])cc1)N1CCC(C(O)(c2ccc3c(c2)OCO3)c2ccc3c(c2)OCO3)CC1
inactive: outcome [8]

c1ccc(CCCN2CCN(CCOC(c3ccccc3)c3ccccc3)CC2)cc1
inactive: outcome [9] | outcome [1] | outcome [2] | outcome [3] | outcome [6] | outcome [7]

Cc1nc(-c2ccc(-c3ccc(C(=O)N4CCc5cc6c(cc54)C4(CCN(C)CC4)CO6)cc3)c(C)c2)no1
inactive: outcome [8]

C=CCN1CC[C@]23CCCCC2[C@H]1Cc1ccc(O)cc13 (some centres undefined)
inactive: outcome [9] inactive; inhibitor; fitted 0.0301 uM | outcome [1] | outcome [2] | outcome [3] | outcome [6] | outcome [7]

CC(C)Oc1cccnc1N(C)C1CCN(Cc2ccccc2)CC1
inactive: outcome [1] | outcome [2] | outcome [3] | outcome [6] | outcome [7]

S=C(NC1CCCCC1)N1CCC(c2cnc[nH]2)CC1
inactive: outcome [1] | outcome [2] | outcome [3] | outcome [6] | outcome [7]

COC(=O)[C@@H](N)CCCN=C(N)N[N+](=O)[O-]
inactive: outcome [1] | outcome [2] | outcome [3] | outcome [6] | outcome [7]

NC(N)=NOCCC(N)C(=O)O (centres undefined)
inactive: outcome [1] | outcome [2] | outcome [3] | outcome [6] | outcome [7]

c1ccc(C2(c3ccccc3)CC2C2=NCCN2)cc1 (centres undefined)
inactive: outcome [1] | outcome [2] | outcome [3] | outcome [6] | outcome [7]
